Screens (PubChem)
USP28 inh = inhibitors of human USP28 deubiquitinase. Ubiquitin carboxyl-terminal hydrolase 28 (Homo sapiens), Q96RU2. purified USP28, Ub-rhodamine cleavage fluorescence, 30 min. inhibition, % at 25 µM. 47,000 compounds, 3% hits. AID 1645857, 2021
USP30 inh = inhibitors of human USP30 deubiquitinase; AID 1645860, 2021; inhibition, % at 25 µM; purified USP30, Ub-rhodamine cleavage fluorescence; 47,000 compounds, 5.3% hits
Target sequence (Q70CQ3 whole entry, looked up): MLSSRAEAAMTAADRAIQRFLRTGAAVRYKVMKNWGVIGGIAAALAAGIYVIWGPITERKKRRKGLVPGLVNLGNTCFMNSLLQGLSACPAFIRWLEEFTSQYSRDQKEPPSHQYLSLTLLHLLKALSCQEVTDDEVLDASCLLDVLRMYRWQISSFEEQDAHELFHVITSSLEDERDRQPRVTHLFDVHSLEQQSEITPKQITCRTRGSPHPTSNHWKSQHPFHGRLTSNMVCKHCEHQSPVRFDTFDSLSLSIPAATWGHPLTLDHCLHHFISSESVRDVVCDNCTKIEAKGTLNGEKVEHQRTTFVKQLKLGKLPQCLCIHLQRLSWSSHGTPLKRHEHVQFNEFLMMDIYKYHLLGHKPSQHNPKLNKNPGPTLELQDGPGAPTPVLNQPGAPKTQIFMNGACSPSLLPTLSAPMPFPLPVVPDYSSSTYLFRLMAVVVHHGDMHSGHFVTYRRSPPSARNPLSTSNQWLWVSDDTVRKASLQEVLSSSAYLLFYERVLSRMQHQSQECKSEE
USP17 block = inhibitors of human USP17 deubiquitinase. Ubiquitin carboxyl-terminal hydrolase 17-like protein 5 (Homo sapiens), A8MUK1. purified USP17, Ub-rhodamine cleavage fluorescence, 3 h. inhibition, % at 50 µM. 47,000 compounds, 6.5% hits
OTUD3 inh = inhibitors of human OTUD3 deubiquitinase | OTU domain-containing protein 3 (Homo sapiens), Q5T2D3 | purified OTUD3, Ub-rhodamine fluorescence, 2 h | inhibition, % at 25 µM | 47,000 compounds, 0.7% hits
Starred values were filed as active, the others as inactive; i = inactive; x = not tested or not shown. Sampled rows, rich in hits. Any-hit rate of the full collection: about 11%. Cut-off read from the data, not from the text of the source: active = inhibition above about 30%; inactive = the rest.

SMILES	USP28 inh	USP30 inh	USP17 block	OTUD3 inh
Cc1ccc(N2CC(c3nc4ccccc4n3CCOc3cccc(C)c3)CC2=O)cc1 (stereo not drawn)	16	47*	48*	12
O=C(Nc1cccc(-c2noc(C3CC3)n2)c1)C1CC(=O)N(c2ccccc2)C1 (stereo not drawn)	-4	-3	40*	-6
COc1cccc(-c2cc(C(=O)Nc3cccc(C(C)=O)c3)[nH]n2)c1	-32	-64	2	-39
CC(C)c1ccc(NC(=O)CCCC(=O)O)cc1	-2	-3	3	-7
Cc1cc(NC(=O)CNc2ccccc2F)no1	-12	-35	-15	-3
Cc1cccc(Nc2nnc(SCC(=O)NCC(=O)N(C)C)s2)c1	11	15	-4	6
CN1C(=O)c2cc(NC(=O)c3ccccc3)ccc2Oc2ccccc21	41*	7	13	6
COc1ccccc1CNC(=O)[C@H](CCSC)NC(=O)[C@@H]1Cc2c([nH]c3ccccc23)C2c3ccccc3C(=O)N21 (stereo partly drawn)	1	6	16	8
COc1ccc(CNC(=O)c2nc(-c3ccc4cc[nH]c4c3)no2)cc1	18	41*	26	15
Cc1cc(=O)oc2cc(OC(=O)C3CCN(C(=O)c4ccc(Cl)cc4)CC3)ccc12	5	50*	8	4
CC(=O)Nc1ccc(C2=CSC3=NS(=O)(=O)CCN23)cc1	13	32*	9	23
Cc1ccc(Nc2nccc(C3CCCN(C(=O)c4scnc4C)C3)n2)nc1 (stereo not drawn)	-9	-11	-11	-4
O=[N+]([O-])c1c(Cl)cccc1-c1c[nH]cc1Cl	48*	3	8	5
O=S(=O)(c1ccc(-c2ccco2)cc1)C1CCN(Cc2cccnc2)CC1	-7	-39	21	-3
Cn1c(SCC(=O)c2ccc(F)cc2)nnc1-c1cc2ccccc2o1	12	88*	73*	1
O=C1CC(C(=O)Nc2cccc(Cl)c2)c2ccc(F)cc2N1 (stereo not drawn)	15	-5	-5	-8
O=C(CN1CCOC(c2cccc(-c3cccc(F)c3)n2)C1)N1CCCC1 (stereo not drawn)	-8	-6	-14	-3
COc1ccccc1CNC(=O)C1c2ccccc2CC(=O)N1C(C)C (stereo not drawn)	-6	-3	3	-2
Cc1nc(Nc2ncccn2)cc(C2CCCN2Cc2cnn(C)c2)n1 (stereo not drawn)	-8	-16	5	6
O=C(/C=C\c1ccc2c(c1)OCO2)Nc1c2c(nn1-c1ccc(Cl)cc1)CS(=O)(=O)C2	36*	47*	57*	39*
Cn1c(SCCOc2ccccc2)nnc1-c1ccc2c(c1)OCCCO2	4	7	3	1
Cc1cccc(O)c1C(=O)OC(C)c1cccc2nc3c(C(=O)O)cc4c(c3nc12)C(C)c1cccc2c1N4c1cccc(C(=O)O)c1N2 (stereo not drawn)	100*	101*	100*	101*
CCc1cc2c3c([nH]c2cc1S(=O)(=O)NCc1cccc(OC)c1)CCCC3=O	16	0	-8	0
O=c1cc(Cc2ccccc2)nc2c(-c3ccccc3)c(COc3ccccc3)[nH]n12	41*	40*	11	23
O=C(COc1cccc2ccc(N3CCC(Cc4ccccc4)CC3)nc12)Nc1cccc(Cl)c1	5	2	39*	2
SMILES	USP28 inh	USP30 inh	USP17 block	OTUD3 inh
COc1ccc(CC2(NC(=O)c3ccccc3)N=C3C=CC=CN3C2=O)cc1OC (stereo not drawn)	10	21	14	10
O=C(NCc1ccccc1)c1ccc(CS(=O)c2ccccc2Cl)o1 (stereo not drawn)	-2	6	4	2
COc1cc(N)c(Cl)cc1C(=O)OCC(=O)N1CCCC1	5	6	11	11
COc1ccc(NC(=O)c2cc(C3CC3)nc3c2cnn3C(C)C)cn1	-144	i	-184	-134
COc1ccc(CC(=O)N2C[C@H]3NC(=O)c4ccccc4C(=O)[C@@]3(C)C2)cc1	-10	-9	-7	-2
Cc1nc(-c2cccc(NC(=O)c3ccccc3Cl)c2)no1	52*	18	5	15
Cc1cc(=O)n2[nH]c(CNc3cccc(C(F)(F)F)c3)nc2n1	10	31*	16	6
NS(=O)(=O)c1ccc(NC(=O)COC(=O)c2sc3cc(F)ccc3c2Cl)cc1	34*	41*	23	15
CO[C@H]1/C=C/OC2(C)Oc3c(C)c(O)c4c(c3C2=O)C2(C=C(NC(=O)/C(C)=C\C=C\[C@H](C)[C@H](O)[C@@H](C)[C@@H](O)[C@@H](C)[C@H](OC(C)=O)C1C)C4=O)OCC(=O)O2 (stereo partly drawn)	23	-49	60*	6
Cc1ccc(-n2nnc(C(=O)NC(C)C)c2C2CC2)cc1	0	-8	0	2
CC(C)(C)C(=O)Nc1ccc(C(=O)Nc2cccc(-c3nnc(-c4ccccc4)o3)c2)cc1	30	55*	44*	18
O=C(NC1CCCc2ccccc21)c1cnn(-c2ccccc2)c1-n1cccc1 (stereo not drawn)	16	32*	13	18
Cn1cc(C(=O)Nc2cccnc2)c2nn(-c3ccccc3)c(=O)c-2c1	14	29	17	12
COc1cnc(CSc2ncccn2)cc1OCC(=O)Nc1c(C)cc(C)cc1C	-9	0	-23	-2
O=C(COc1ccc(N2CC(C(=O)NCc3ccccc3)CC2=O)cc1)Nc1ccc(F)cc1 (stereo not drawn)	23	58*	60*	12
COc1ccc(N(C)S(=O)(=O)c2cccc(C(=O)OCC(=O)N(Cc3ccccc3)C(C)C)c2)cc1	13	30*	14	22
Cn1c(=O)c(-c2ccc(C(=O)NCc3ccc4c(c3)OCO4)cc2)nc2cccnc21	24	2	28	-4
COC(=O)[C@@]12Oc3ccc(-c4ccc5c(c4O)C(O)=C4C(=O)C[C@H](C)[C@H](O)[C@]4(C(=O)OC)O5)c(O)c3C(O)=C1C(=O)C[C@H](C)[C@H]2O	0	21	-25	10
COc1ccc(CN(Cc2cc3cc(C)ccc3[nH]c2=O)C(=O)Nc2ccccc2)cc1	5	7	14	3
Cn1c(=O)[nH]c2cc(-c3noc(C4CC(=O)N(c5ccccc5)C4)n3)ccc21 (stereo not drawn)	-9	-11	32*	-3
Cn1cc2c(n1)c(=O)n(Cc1ccc(F)cc1)c(=O)n2CC(=O)NCc1ccco1	-15	-65	-38	-4
COc1cccc(NC(=O)CCc2c(C)nn(-c3cc(N4CCCCC4)ncn3)c2C)c1	68*	9	0	-3
Cc1csc2ncc(C(=O)N3CCN(c4ccccc4)CC3)c(=O)n12	-86	-97	8	-27
O=c1c2ccccc2ncn1C1CCN(S(=O)(=O)c2ccccc2F)CC1	-7	-13	51*	-4
COc1ccc(NC(=O)CSc2ncnc3c2oc2ccccc23)c(OC)c1	11	20	32*	12
Cc1ccc2nc(CNc3cccc(Cl)c3)cc(=O)n2c1	0	-106	30*	-8
Cc1ccc(NC(=O)CCc2c(C)nc3nc[nH]n3c2=O)cc1Cl	4	17	10	8
Cc1cc(N2CCN(c3ncccn3)CC2)nc2ccc(NC(=O)Cn3nc([N+](=O)[O-])c(Br)c3C)cc12	42*	68*	64*	44*
Cc1cc(C)n(CC(=O)NCc2ccc(F)cc2F)c1-c1nc(C2CC2)no1	14	33*	31*	12
